# Measurements taken from PubChem BioAssay (NCATS).
# Inconclusive results are not listed. Unmarked numbers belong to inactive results. Active and inactive are the calls of the source. Calls follow the shape of the dose curve; as a rule, active = well fitted inhibition curve with a large enough effect; inconclusive = small, poorly fitted or top-dose-only effect; inactive = no such curve, though single readings can be large or run the other way.
# Target: Protein phosphatase 1D (Homo sapiens) (UniProt O15297)
# Sequence (O15297 whole entry, looked up): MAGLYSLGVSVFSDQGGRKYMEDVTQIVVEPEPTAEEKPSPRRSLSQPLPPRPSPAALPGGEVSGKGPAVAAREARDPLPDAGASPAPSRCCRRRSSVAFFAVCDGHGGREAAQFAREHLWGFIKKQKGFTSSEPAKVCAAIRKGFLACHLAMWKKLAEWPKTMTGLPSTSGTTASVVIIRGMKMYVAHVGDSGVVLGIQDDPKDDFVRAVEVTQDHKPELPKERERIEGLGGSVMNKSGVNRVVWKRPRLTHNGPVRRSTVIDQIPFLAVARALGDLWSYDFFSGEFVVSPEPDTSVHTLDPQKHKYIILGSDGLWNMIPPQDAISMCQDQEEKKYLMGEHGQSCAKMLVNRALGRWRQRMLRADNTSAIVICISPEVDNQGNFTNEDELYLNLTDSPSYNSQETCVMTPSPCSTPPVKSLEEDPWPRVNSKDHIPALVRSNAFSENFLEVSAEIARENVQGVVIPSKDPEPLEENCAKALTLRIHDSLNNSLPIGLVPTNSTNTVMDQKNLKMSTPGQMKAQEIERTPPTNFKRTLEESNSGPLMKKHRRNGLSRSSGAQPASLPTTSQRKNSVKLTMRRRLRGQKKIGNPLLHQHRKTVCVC
# Assay: RapidFire Mass Spectrometry qHTS Assay for Modulators of WT P53-Induced Phosphatase 1 (WIP1) (AID 1347424)
# Conditions: WIP1 dephosphorylation of phosphopeptide, RapidFire MS; series mostly up to 63 µM
# From the text: Assay Provider (PI): Nathan Coussens Ph. D.
# National Center for Advancing Translational Sciences (NCATS), Rockville, MD
# National Institute of Health (NIH), Bethesda, Maryland
# WT P53-Induced Phosphatase 1 (WIP1) is a member of the magnesium-dependent serine/threonine protein phosphatase (PPM) family and is induced by P53 in response to DNA damage. In several human cancers, the WIP1 protein is overexpressed, which is generally associated with a worse prognosis. Although WIP1 is an attractive therapeutic target, no potent, selective, and bioactive small-molecule modulator with favorable pharmacokinetics has been reported. Phosphatase enzymes are among the most challenging targets for small molecules because of the difficulty of achieving both modulator selectivity and bioavailability. Another major obstacle has been the availability of robust and physiologically relevant phosphatase assays that are suitable for high-throughput screening.
# Here, we describe two orthogonal biochemical WIP1 activity assays that utilize phosphopeptides from native WIP1 substrates. We optimized a RapidFire MS assay to quantify the enzymatically dephosphorylated peptide reaction product in a 384-well format. Additionally, a redshifted Rhodamine-PBP fluorescence assay was optimized in a 1,536-well format to enable real-time WIP1 activity measurements through the detection of the orthogonal reaction product, Pi. We validated these two optimized assays by quantitative high-throughput screening against the National Center for Advancing Translational Sciences (NCATS) Pharmaceutical Collection and used secondary assays to confirm and evaluate inhibitors identified in the primary screen.
# SEQUENCE No. (e.g., 1, 2, 3, etc.); […] (e.g., Cells, Incubation, Reagent, etc.); VALUE; DESCRIPTION
# 1; Reagent; 50 uL; dispensed assay buffer: 0.1% formic acid in water (10 uL : 40 uL) solution in column 1
# 3; Library Compounds; 63 nL; library compounds in DMSO, columns 3-24
# 4; Control Compounds; 63 nL; DMSO in wells I-P, columns 1-2, GSK830371 (10 uM, final) in wells A-H, column 2
# 5; Time; 1 hr; incubation
# 6; Substrate; 2 uL; VEPPL-pS-QETFS (10 uM) in assay buffer, column 2-24
# 7; Time; 5 min; incubation
# 8; Reagent; 2 uL; 0.5% formic acid in water, columns 2-24
# 9; Reagent; 38 uL; VEPPL-S-QETF*S in 0.1% formic acid, columns 2-24
# 10; Detection; mass spec; RapidFire mass spectrometry
# NOTES (numbers refer to sequence above)
# 1, 2, 6; dispensed reagent in White Nunc 384-well PP microplates (264573); assay buffer: 50 mM Tris-HCl pH 7.5, 30 mM MgCl2, 1 mM TCEP, 0.1 mM EGTA, 75 ug/mL BSA.
# 2, 6, 8, 9; Dispensed with BioRaptr (Beckman Coulter)
# 2, 6, 9; Final concentrations: 10 nM WIP1; 2 uM VEPPL-pS-QETFS; 1 uM VEFFL-S-QETF*S
# 3 & 4; Kalypsys Pintool transfer (Wako USA), Tip wash sequence: water, DMSO, methanol, 20 sec vacuum dry.
# 5 & 7; incubation at room temperature
# 10; RapidFire mass spectrometry read using the Agilent RapidFire 360 (Clausse, 2019)
# Clausse V, et al. Physiologically relevant orthogonal assay for the discovery of small-molecule modulators of WIP1 […] in high-throughput screens. J Biol Chem. 2019, 294(46): 17654-17668. doi:10.1074/jbc.RA119.010201
Compound,outcome,"activity change, negative = inhibition"
O=C(O)c1ccccc1-c1ccc(C(F)(F)F)cc1,inactive,
CC1(C)Oc2ccc(C#N)cc2[C@@H](N2CCCC2=O)[C@@H]1O,inactive,
NCCNCCNCCN,inactive,
NC(N)=NCCC[C@H](N)C(=O)O,,-3.57% [at 6.17 µM]
CN(C)CCCO[C@@H]1[C@H]2OC(C)(C)O[C@H]2O[C@@H]1C(O)CO (stereo not given in full),inactive,
OCCN1CCN(CCCN2c3ccccc3Sc3ccc(Cl)cc32)CC1,inactive,
CCOC(CN1CCN(CC(C)C(=O)c2ccccc2)CC1)c1ccccc1 (stereo not given),inactive,
CCN(CC)CCNC(C(=O)OCCC(C)C)c1ccccc1 (stereo not given),inactive,
O=Cc1ccccc1C=O,inactive,
CC1=C(/C=C/C(C)=C/C=C/C(C)=C/C(=O)O)C(C)(C)CCC1,inactive,
CNC(=O)Oc1ccc2c(c1)[C@]1(C)CCN(C)[C@@H]1N2C,inactive,
N[C@H](C(=O)O)c1ccc(O)cc1,inactive,
CCCCOC(=O)c1ccc(O)cc1,inactive,
CCCCC(CC)COC(=O)c1ccccc1O (stereo not given),inactive,
COC(=O)C1=C(C)NC(C)=C(C(=O)OC)C1c1ccccc1[N+](=O)[O-],inactive,
O=S(=O)(O)c1cc(I)c(O)c2ncccc12,inactive,
CN(C)CCCN1c2ccccc2CCc2ccccc21,inactive,
CNCC(O)c1ccc(O)c(O)c1 (stereo not given),inactive,
C/C(=C(\CCOP(=O)(O)O)SC(=O)c1ccccc1)N(C=O)Cc1cnc(C)nc1N,,3.91% [at 6.17 µM]
N[C@@H](CSSC[C@H](N)C(=O)O)C(=O)O,,-0.373% [at 0.505 µM]

Compound,outcome,"activity change, negative = inhibition"
O=C1O[C@H]([C@@H](O)CO)C(O)=C1O,inactive,
CCn1cc(C(=O)O)c(=O)c2cnc(N3CCNCC3)nc21,inactive,
CN1CCCCC1CCN1c2ccccc2Sc2ccc(S(C)=O)cc21 (stereo not given),inactive,
CC(C)(C)NCC(O)COc1ccc(NC(=O)NC2CCCCC2)cc1 (stereo not given),inactive,
NC(=O)N/N=C/c1ccc([N+](=O)[O-])o1,inactive,
Cc1cc2nc3c(=O)[nH]c(=O)nc-3n(C[C@H](O)[C@H](O)[C@H](O)CO)c2cc1C,inactive,
COc1ccc2cc1Oc1ccc(cc1)C[C@H]1c3c(cc4c(c3Oc3cc5c(cc3OC)CCN(C)[C@@H]5C2)OCO4)CCN1C,inactive,
C[C@@H]1C[C@H]2[C@@H]3C[C@H](F)C4=CC(=O)C=C[C@]4(C)[C@@]3(F)[C@@H](O)C[C@]2(C)[C@@]1(O)C(=O)CO,inactive,
C[C@H](NC(CCc1ccccc1)C(=O)O)C(=O)N1CCC[C@H]1C(=O)O (stereo not given in full),inactive,
Nc1ccc(S(=O)(=O)Nc2ccccc2)cc1,inactive,
CCOC(=O)[C@H](CCc1ccccc1)N[C@@H](C)C(=O)N1C(=O)N(C)C[C@H]1C(=O)O,inactive,
C[C@](N)(Cc1ccc(O)cc1)C(=O)O,,3.41% [at 6.17 µM]
C=CCn1c(=O)n([C@@H]2O[C@H](CO)[C@@H](O)[C@H]2O)c2nc(N)[nH]c(=O)c21,inactive,
Nc1cc(=O)[nH]c(N)n1,inactive,
Nc1ccc(S(=O)(=O)Nc2ccc(Cl)nn2)cc1,inactive,
CCCCc1ncc(/C=C(\Cc2cccs2)C(=O)O)n1Cc1ccc(C(=O)O)cc1,inactive,
CC(=O)NC(Cc1ccccc1)C(=O)O (stereo not given),inactive,
O=C(O)[C@@H]1CSCN1,inactive,
c1ccc(CN(CC2=NCCN2)c2ccccc2)cc1,inactive,
CN(C)CCN(Cc1ccccc1)c1ccccn1,inactive,
